Results filed as inconclusive are left out. The source made the active and inactive calls. Calls come from the whole dose curve; as a rule, active = well fitted inhibition curve with a large enough effect; inconclusive = small, poorly fitted or top-dose-only effect; inactive = flat fitted curve, though single readings scatter.
Legend:
Test in all cases: qHTS profiling for inhibitors of Plasmodium falciparum proliferation (AID 504749); note: nearly all actives have a fitted effect of over 60% in size
Conditions in all cases: P. falciparum in erythrocytes, SYBR Green DNA, 72 h; series mostly up to 28.7 µM
CP262 = system: CP262
Outline: (§1)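 SYBR Green fluorescence of parasite DNA, read after lysis and overnight dark incubation, measured growth over 72 h in erythrocyte culture at 0.3% parasitemia and 2.5% hematocrit. Data normalised to DMSO and 0.29 uM artemisinin, with plate-drift correction.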

CP265 = system: CP265
Outline: as §1

CP266 = system: CP266
Outline: as §1

CP268 = system: CP268
Outline: as §1

CP269 = system: CP269
Outline: as §1

CP286 = system: CP286
Outline: as §1

CP291 = system: CP291
Outline: as §1

CP297 = system: CP297
Outline: as §1

CP305 = system: CP305
Outline: as §1

CP315 = system: CP315
Outline: as §1

CP325 = system: CP325
Outline: as §1

CP329 = system: CP329
Outline: as §1

CP335 = system: CP335
Outline: as §1

DIV14 = system: DIV14
Outline: as §1

DIV17 = system: DIV17
Outline: as §1

DIV30 = system: DIV30
Outline: as §1

Dd2 = system: Dd2
Outline: as §1

ECU = system: ECU
Outline: as §1

FAB9 = system: FAB9
Outline: as §1

GB4 = system: GB4
Outline: as §1

HB3 = system: HB3
Outline: as §1

ICS = system: ICS
Outline: as §1

JCK = system: JCK
Outline: as §1

N140 = system: N140
Outline: as §1

P93_24 = system: P93_24
Outline: as §1

P94_40 = system: P94_40
Outline: as §1

PAD = system: PAD
Outline: as §1

PC15 = system: PC15
Outline: as §1

PC26 = system: PC26
Outline: as §1

PC49 = system: PC49
Outline: as §1

SC27B = system: SC27B
Outline: as §1

TAB109 = system: TAB109
Outline: as §1

TAB113 = system: TAB113
Outline: as §1

TAB165 = system: TAB165
Outline: as §1

Measured: Potency

CN1[C@@H]2CC(OC(=O)[C@@H](CO)c3ccccc3)C[C@@H]1[C@H]1O[C@H]12 (some centres undefined)
inactive: CP262 | CP265 | CP266 | CP268 | CP269 | CP286 | CP291 | CP297 | CP305 | CP315 | CP325 | CP329 | CP335 | DIV14 | DIV17 | DIV30 | Dd2 | ECU | FAB9 | GB4 | HB3 | ICS | JCK | N140 | P93_24 | P94_40 | PAD | PC15 | PC26 | PC49 | SC27B | TAB109 | TAB113 | TAB165

Source: PubChem BioAssay (NCATS)
